Measured values published in ChEMBL document CHEMBL2218924, “A broad activity screen in support of a chemogenomic map for kinase signalling research and drug discovery” (Biochem J, 2013).

target: Macrophage colony-stimulating factor 1 receptor (Homo sapiens) (UniProt P07333); details: at 1 µM
Sequence (P07333 whole entry): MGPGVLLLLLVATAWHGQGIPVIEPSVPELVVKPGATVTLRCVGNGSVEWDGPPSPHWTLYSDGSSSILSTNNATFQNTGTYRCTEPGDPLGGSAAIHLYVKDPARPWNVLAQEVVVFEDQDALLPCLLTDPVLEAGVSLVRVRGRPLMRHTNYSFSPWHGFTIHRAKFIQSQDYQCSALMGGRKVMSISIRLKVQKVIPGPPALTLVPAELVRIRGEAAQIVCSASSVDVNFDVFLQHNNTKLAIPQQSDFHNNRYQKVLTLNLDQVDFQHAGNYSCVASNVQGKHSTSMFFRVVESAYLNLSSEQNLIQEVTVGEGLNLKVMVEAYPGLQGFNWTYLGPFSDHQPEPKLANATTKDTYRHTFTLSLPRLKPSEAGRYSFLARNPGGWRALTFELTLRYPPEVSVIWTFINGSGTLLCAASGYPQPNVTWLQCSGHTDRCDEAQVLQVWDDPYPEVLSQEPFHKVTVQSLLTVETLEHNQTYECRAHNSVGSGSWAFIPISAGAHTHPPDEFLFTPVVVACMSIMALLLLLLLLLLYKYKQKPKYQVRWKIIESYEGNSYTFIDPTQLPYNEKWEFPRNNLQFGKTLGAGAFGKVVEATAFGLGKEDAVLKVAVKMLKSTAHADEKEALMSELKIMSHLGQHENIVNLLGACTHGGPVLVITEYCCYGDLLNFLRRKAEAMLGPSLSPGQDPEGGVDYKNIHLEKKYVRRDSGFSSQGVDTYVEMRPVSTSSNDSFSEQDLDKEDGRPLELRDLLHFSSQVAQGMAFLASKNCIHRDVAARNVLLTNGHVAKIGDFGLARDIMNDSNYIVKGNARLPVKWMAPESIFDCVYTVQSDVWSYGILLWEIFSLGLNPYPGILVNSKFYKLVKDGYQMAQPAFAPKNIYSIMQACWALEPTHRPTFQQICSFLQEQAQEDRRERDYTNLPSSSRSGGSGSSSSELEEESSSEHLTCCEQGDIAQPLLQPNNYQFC

SMILES | residual activity
NC(=O)c1ccc(-c2nc(-c3ccc4c(c3)OCCO4)c(-c3ccccn3)[nH]2)cc1 | 74%
COc1cc2ncnc(Nc3cccc(Cl)c3)c2cc1OC | 88%
O=C1NC(=O)C(c2cn(CCCn3ccnc3)c3ccccc23)=C1Nc1ccccc1 | 66%
Fc1ccc(-c2nc3n(c2-c2ccncc2)CCS3)cc1 | 90%
O=S(=O)(NCCNC/C=C/c1ccc(Br)cc1)c1cccc2cnccc12 | 116%
COc1ccc(Cl)cc1NC(=O)Nc1cc(C)nc2ccccc12 | 89%
O=C1Nc2ccccc2/C1=C\c1c(Cl)[nH]c2ccccc12 | 79%
NC(=O)c1cccc(-c2cc(Nc3ccc(OC(F)(F)F)cc3)ncn2)c1 | 74%
CC(C)[C@H](CO)Nc1nc(Nc2cc(N)cc(Cl)c2)c2ncn(C(C)C)c2n1 | 55%
CCN1/C(=C/C(C)=O)Sc2ccc(OC)cc21 | 81%
N#Cc1c(NC(=O)c2cccc3ccccc23)sc2c1CCCC2 | 69%
N#C/C(=C1/Nc2ccccc2S1)c1ccnc(NCCc2cccnc2)n1 | 70%
O=C(Nc1ccc(Cl)cc1)c1ccccc1NCc1ccncc1 | 1%
N#C/C(=C\c1ccc(O)c(O)c1)C(=O)NCc1ccccc1 | 67%
COc1cc2c(cc1OC)-c1n[nH]c(Nc3cccc(F)c3)c1C2 | 1%
O=C(c1ccccc1)c1ccc(N2CCOCC2)cc1O | 75%
CC(C)(C)c1nc2c3ccc(F)cc3c3c(=O)[nH]ccc3c2[nH]1 | 54%
O=c1cc(N2CCOCC2)oc2c(-c3ccccc3)cccc12 | 66%
NCCNc1ncc(C(N)=O)c(Nc2cccc(C(F)(F)F)c2)n1 | 57%
